This is an account of results in PubChem BioAssay AID1259318 (Sanford-Burnham Center for Chemical Genomics, 2017).

About 3,000 (0.81%) of roughly 370,000 compounds were called active.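 How the source made its calls: active means activity above about 14% (limit read from the data; passing the limit was not always enough); inactive means the rest.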 The sample as a whole holds a higher share of actives than the screen did.

For this assay, the target named is Nuclear receptor subfamily 1 group D member 1 (Homo sapiens) (UniProt P20393). In words: Rev-erbα–DNA interaction modulation – biochemical, FITC-DNA, fluorescence polarization, uHTS, primary screen (AID 1259318).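 Further: 0% = DMSO wells with 35 nM protein and 100% = DMSO wells with 750 nM protein.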 The settings on record: Rev-erbα–FITC-DNA binding, 90 min, at 10 µM, active compounds read high.
Nuclear receptor subfamily 1 group D member 1 (Homo sapiens), sequence (P20393 whole entry, looked up): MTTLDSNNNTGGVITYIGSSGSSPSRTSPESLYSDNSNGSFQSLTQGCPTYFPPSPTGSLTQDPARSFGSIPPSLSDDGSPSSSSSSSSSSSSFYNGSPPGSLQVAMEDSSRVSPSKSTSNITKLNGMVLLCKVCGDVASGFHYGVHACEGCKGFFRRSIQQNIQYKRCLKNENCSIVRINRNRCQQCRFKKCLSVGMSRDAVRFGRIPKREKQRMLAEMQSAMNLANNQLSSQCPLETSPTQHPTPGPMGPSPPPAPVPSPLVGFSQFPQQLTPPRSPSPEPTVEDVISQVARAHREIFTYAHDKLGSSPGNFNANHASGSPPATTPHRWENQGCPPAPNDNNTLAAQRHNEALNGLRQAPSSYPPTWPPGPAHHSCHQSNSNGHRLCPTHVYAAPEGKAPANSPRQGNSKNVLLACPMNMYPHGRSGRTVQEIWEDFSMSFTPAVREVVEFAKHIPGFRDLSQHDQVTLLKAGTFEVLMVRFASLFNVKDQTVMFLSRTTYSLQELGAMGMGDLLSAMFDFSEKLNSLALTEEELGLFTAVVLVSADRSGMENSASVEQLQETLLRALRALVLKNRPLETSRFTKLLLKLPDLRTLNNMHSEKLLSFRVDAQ
Consider `COc1ccccc1NC(=O)c1c(Br)cnn1C`, for which the activity is 2.04% (inactive). The figure for `Cc1ccc2c(cnn2C(=O)CCC(=O)NC2CCCC2)c1` is 8.51% (inactive); for `CCCn1c(SCC(=O)Nc2cccc(C(=O)OCC)c2)nnc1-c1ccoc1C` it is -3.66% (inactive); for `COc1cc2c(cc1OC)[C@@H](Cc1cc(OC)c(OC)c(OC)c1)[N+](C)(CCCOC(=O)CC/C=C/CCC(=O)OCCC[N+]1(C)CCc3cc(OC)c(OC)cc3[C@H]1Cc1cc(OC)c(OC)c(OC)c1)CC2` (some centres undefined) it is 4.74% (inactive). In the case of `COc1ccc(CSc2nnc(-c3cccc(C)c3)n2C)cc1`, the activity was 9.69% (inactive). `COc1ccc(CNS(=O)(=O)c2cc(Br)ccc2Br)cc1`: the activity was 6.25% (inactive).

On to `C=CCn1c(=NC(=O)c2ccc(S(=O)(=O)N3CCCC3)cc2)sc2cc(NC(C)=O)ccc21`, for which the activity was 51.5% (active). `Cc1sc2ncnc(N3CCC(C(=O)Nc4ccc(F)cc4Cl)CC3)c2c1C`: the activity was 8.75% (inactive). For the compound `N#C/C(=C\c1cccnc1)C(=O)Nc1ccc(SC(F)F)cc1`, the activity is -6.19% (inactive). The figure for `O=C(Cn1c(=O)sc2ccccc21)Nc1ccc2c(c1)OCCO2` is 2.42% (inactive). The same measure for `O=S(=O)(c1ccc(Br)cc1)c1nc(-c2ccccc2)oc1NCc1cccnc1`: 27.6% (active); for `COc1ccc(CN(CCN2CCOCC2)C(=O)c2ccc(C)cc2)cc1OC`: -7.19% (inactive); for `O=C(Nc1ccccc1F)c1ccccc1-c1ccccc1`: 8.73% (inactive). The figure for `Cc1cc(NC(=O)CSc2nnc(-c3ccc(Cl)s3)o2)no1` is 6.3% (inactive); for `COc1ccc(CCC(C)N2CCc3ccccc3C2)cc1` (centres undefined) it is 1.36% (inactive); for `C=CCNC(=O)C12CC3CC(C1)CC(C(=O)NCC=C)(C3)C2` it is 1.74% (inactive). Regarding `Cc1cc(C)c2nc(SCC(=O)N(C)C3CCS(=O)(=O)C3)cc(C)c2c1` (centres undefined), the activity is 64% (active).

In the case of `CC1(Oc2ccccc2-c2ccno2)CCN(Cc2ccc(-c3ccccc3)o2)C1` (centres undefined), the activity was -3.17% (inactive). Consider `Cc1ccc(-c2nc(CS(=O)CC(=O)N3CCN(c4ncccn4)CC3)c(C)o2)cc1` (centres undefined), for which the activity was 4.76% (inactive).

Turning to `COc1ccc(N2CCN(CCNS(=O)(=O)c3ccc(C(C)(C)C)cc3)CC2)cc1`, the activity is 5.09% (inactive).

Regarding `C/C(=N\NC(N)=S)c1ccncc1`, the activity was 0.98% (inactive). The figure for `COc1ccc(CNC(=O)C2CCN(C(=O)c3ccccc3)CC2)cc1` is 1.27% (inactive); for `COC(=O)c1ccc(NC(=O)c2cc(Cl)ccc2OC)cc1` it is 46.1% (active).

`COc1ccc(C2(C#N)CCC(C(=O)O)CC2)cc1OC1CCCC1` (centres undefined): the activity was -2.5% (inactive).
